Reference: PubChem BioAssay (NCATS)
Records with an inconclusive call do not appear. Where a call stands in place of a potency, no number is given. A number with no mark means an inactive call. Calls of active or inactive are those of the source. Calls follow the shape of the dose curve; as a rule, active = well fitted activation curve with a large enough effect; inconclusive = small, poorly fitted or top-dose-only effect; inactive = flat fitted curve, though single readings scatter.

Assay: Primary redox qHTS assay for identification of artifact compounds. (AID 1845223)
Details: Amplex Red/HRP redox cycling with DTT, fluorescence; series mostly up to 53.8 µM
Excerpt: PI: Alexander Tropsha Ph.D.
UNC Eshelman School of Pharmacy
University of North Carolina, Chapel Hill, North Carolina
Hits from high-throughput screening (HTS) of chemical libraries are often false positives due to their interference with the assay detection technology. In response to this problem, we generated the largest publicly available library of chemical liabilities and developed a free webtool to predict HTS artifacts, both of which are described herein. More specifically, we generated, curated, and integrated HTS datasets for thiol reactivity, redox activity, and luciferase (firefly and nano) activity. Using these curated datasets, we developed and validated several Quantitative Structure-Interference Relationship (QSIR) models to predict nuisance behavior. […] These models were employed for virtual profiling of the National Center for Advancing Translational Science's (NCATS) in-house library, and 256 compounds for each assay were selected for the experimental validation of nuisance behavior. The BA for these external predictions ranged from 58 to 78% for compounds within the applicability domains of the models. […] The models developed in this study, along with aggregation models previously developed by our group (SCAM Detective) were implemented in "Liability Predictor," an online tool which may be used as part of chemical library design or for triaging HTS hits. Both the models and the curated datasets are publicly available at https://liability.mml.unc.edu/.
SEQUENCE No. (e.g., 1, 2, 3, etc.); […] (e.g., Cells, Incubation, Reagent, etc.); VALUE; DESCRIPTION.
1; Reagent; 3 uL; Amplex Red and HRP mixture.
2; Compounds and control; 16 nL; Kalypsis pin tool (Wako USA) equipped with a 1536-well pin head. […]
6; Detection; Fluorescence, ViewLux microplate reader, 525 nm excitation, 598 nm emission.
NOTES (numbers refer to Sequence numbers above)
1. 3 uL of a mixture containing Amplex Red (25 uM final concentration) and horseradish peroxidase (HRP; 250 mU/mL final concentration) in assay buffer (HBSS) was dispensed into all wells of a 1536-well assay plate (solid-bottom black plate; Greiner Bio One, Monroe, NC).
2. A Wako Pin-tool (Wako Automation, Richmond, VA) was used to transfer 16 nL of compounds (consisting of 7-plates in qHTS format, final concentration range 18.3 nM to 114 uM) or control DA3003 (final concentration range 1.22 nM to 40 uM).
3. 15 min. incubation at room temperature protected from light.
4. 1 uL of DTT (prepared fresh; final concentration 250 uM) was dispensed for a final assay volume of 4 uL.
5. Plates were centrifuged (121xg, 15 seconds) and incubated for 30 minutes at room temperature protected from light.
6. Samples were read for fluorescence (Ex/Em = 525(20)/598(25) nm) on a ViewLux CCD imager (PerkinElmer). Data were normalized to DMSO (0% activity) and DA3003 (10 uM final concentration; 100% activity) and the resulting percent inhibition data were fitted to a 4-parameter Hill equation using NCATS in-house software.

| Compound | Potency | redox activity (% of DA3003) |
| --- | --- | --- |
| C=C1CC23CC(=O)C4C(CO)(CO)CCCC4(C)C2CCC1C3 (stereo not given) | inactive | – |
| C=CC(C)(CC/C=C(\C)C(=O)OC)OC1OC(COC(=O)CC(C)(O)CC(=O)O)C(O)C(O)C1O (stereo not given) | inactive | – |
| N#Cc1cc(-c2n[nH]c(-c3ccncc3)n2)ccn1 | inactive | – |
| C=CC1(C)CC2CCC3C(C)(C(=O)O)CCCC3(C)C2=CC1=O (stereo not given) | inactive | – |
| CC1(C(=O)O)CCCC2(C)C3CCC4CC3(CCC12)CC4C(=O)O (stereo not given) | inactive | – |
| O=C(Cc1ccc(Cl)cc1)Nc1cnccc1C(=O)O | inactive | – |
| C[C@@H]1C[C@@H](O)[C@@]2(CO)C(CO)=CCC[C@@H]2[C@@]12C[C@@H](c1ccoc1)OC2=O | inactive | – |
| C[C@@H]1O[C@@H](O[C@H]2[C@H](OC(=O)[C@]34CCC(C)(C)C[C@H]3C3=CCC5[C@@]6(C)CC[C@H](O[C@@H]7O[C@H](CO[C@@H]8OC[C@H](O)[C@H](O)[C@H]8O)[C@@H](O)[C@H](O)[C@H]7O)C(C)(C)C6CC[C@@]5(C)[C@]3(C)C[C@H]4O)OC[C@@H](O)[C@@H]2O)[C@H](O)[C@H](O[C@@H]2OC[C@](O)(CO)[C@H]2O)[C@H]1O[C@@H]1OC[C@H](O)[C@H](O[C@@H]2OC[C@@H](O)[C@H](O)[C@H]2O)[C@H]1O (stereo not given in full) | – | 19.6% [at 11.5 µM] |
| CN1CCCC1Cc1c[nH]c2ccc(CCS(=O)(=O)c3ccccc3)cc12 (stereo not given) | inactive | – |
| COc1cc(/C=C/C(=O)O[C@@H]2O[C@H](CO)[C@@H](O)[C@H](O)[C@H]2O)ccc1O | inactive | – |
| CC1OC(O[C@H]2CC[C@@]3(C)C(CC[C@]4(C)C3CC=C3C5CC(C)(C)CC[C@]5(C(=O)OC5OC(CO)C(OC6OCC(OC7OCC(O)C(O)C7O)C(O)C6O)C(O)C5O)CC[C@]34C)C2(C)C)C(O)C(O)C1OC1OC(CO)C(O)C(OC2OC(CO)C(O)C(O)C2O)C1O (stereo not given in full) | – | 2.88% [at 11.5 µM] |
| Cc1occc(=O)c1O[C@@H]1O[C@H](CO)[C@@H](O)[C@H](O)[C@H]1O | inactive | – |
| C=C1C2(C)CC3C4(C)OC(C5OC56C4=CC(=O)OC6(C)C)C3(C)C13C(=O)OC(C)C3(O)C2=O (stereo not given) | inactive | – |
| CC1OC(O[C@@H]2[C@@H](O)[C@H](OC(=O)[C@]34CCC(C)(C)C[C@H]3C3=CCC5[C@@]6(C)CC[C@H](O[C@@H]7O[C@H](C(=O)O)[C@@H](O)[C@H](O[C@@H]8OC[C@@H](O)[C@H](O)[C@H]8O)[C@H]7O[C@@H]7O[C@H](CO)[C@H](O)[C@H](O)[C@H]7O)[C@@](C)(C=O)C6CC[C@@]5(C)[C@]3(C)C[C@H]4O)O[C@H](C)[C@@H]2OC2OC(C)C(OC3OCC(O)C(O)C3O)C(O)C2O)C(O)C(O)C1O (stereo not given in full) | – | 19.3% [at 11.5 µM] |
| CCCCCOC(=O)Nc1nc(=O)n(C2O[C@H](C)[C@@H](O)[C@H]2O)cc1F (stereo not given in full) | inactive | – |
| CCN=C1N[C@@H]2[C@@H](O)[C@H](O)[C@@H](CO)O[C@@H]2S1 | inactive | – |
| COc1cc(C)c(C(=O)O[C@@H]2[C@H](O)[C@@H](CO)O[C@H]2n2ccc(=O)[nH]c2=O)c(OC)c1 | inactive | – |
| OCC1OC(Oc2cc(O)cc(/C=C/c3ccc(OC4OC(CO)C(O)C(O)C4O)cc3O)c2)C(O)C(O)C1O (stereo not given) | inactive | – |
| Cc1ccc([C@@H]2CC=C(C(=O)O)[C@H](c3ccc(C(C)(C)C)cc3)N2S(=O)(=O)c2ccc(C)cc2)cc1 | inactive | – |
| Cc1oc2nc3c(c(NC(=O)CN4CCCC4=O)c2c1C)CCCC3 | inactive | – |

| Compound | Potency | redox activity (% of DA3003) |
| --- | --- | --- |
| COc1cc(C(CO)C(OC2OC(CO)C(O)C(O)C2O)c2ccc(O)c(OC)c2)ccc1O (stereo not given) | inactive | – |
| Cc1c(C)c(NCC(=O)N(C)C2CCN(Cc3ccc(C(N)=O)cc3)CC2)c(C)c(C)c1N | inactive | – |
| COc1cc([C@@H](O[C@@H]2O[C@H](CO)[C@@H](O)[C@H](O)[C@H]2O)[C@@H]2CO[C@H](c3ccc(O)c(OC)c3)[C@H]2CO)ccc1O | inactive | – |
| CC(=O)OC12CC(C)C(OC(=O)c3ccccc3)C1/C=C(/C)C(OC(=O)c1ccccc1)CC(=O)C(C)(C)/C=C/C(C)C2=O (stereo not given) | inactive | – |
| CC(CC12CCCN1C(=O)C1CCCN1C2=O)OC(N)=O (stereo not given) | inactive | – |
| CC(=O)NC1CC(=O)C23C(=O)NC(Cc4c[nH]c5ccccc45)C2C(C)=C(C)C(O)C3/C=C/CC(C)/C=C(/C)C(O)C1O (stereo not given) | inactive | – |
| C=C(C)[C@@H]1CC[C@]2(C)CC[C@]3(C)C(CCC4[C@@]5(C)CC[C@H](O)C(C)(C)C5CC[C@]43C)C12 (stereo not given in full) | inactive | – |
| O=C(/C=C/c1ccc(O)cc1)OC[C@@]1(O)C=C[C@@H]2C(C(=O)O)=CO[C@@H](O[C@@H]3O[C@H](CO)[C@@H](O)[C@H](O)[C@H]3O)[C@@H]21 | inactive | – |
| COC(=O)[C@]1(C)CCC[C@@]2(C)[C@@H]3CC[C@@H]4C[C@@]3(CC[C@@H]21)C[C@H]4C(=O)O | inactive | – |
| COc1cc(O)cc2c1C(=O)OC(C)CCCCCCC2 (stereo not given) | inactive | – |
| C=C(C)C1Cc2c(ccc3c2OCC(c2ccc(O)cc2O)C3)O1 (stereo not given) | inactive | – |
| CC1=CCC2C(C)(C)CCCC2(C)C1CC12OC1C(O)C(CO)=CC2O (stereo not given) | inactive | – |
| CCC1(O)CC2c3cc(OC)c(OC)cc3CCN2CC1CC(C)C (stereo not given) | inactive | – |
| C=C1CC2C3(C)C=CC(=O)OC(C)(C)C3CC(OC(C)=O)C2(C)C2C(=O)OC(C)C(=O)C12C (stereo not given) | inactive | – |
| COc1cc(C(C)=O)ccc1O[C@@H]1O[C@H](CO[C@@H]2OC[C@@H](O)[C@H](O)[C@H]2O)[C@@H](O)[C@H](O)[C@H]1O | inactive | – |
| O=C(O)/C=C/c1ccc(O[C@@H]2O[C@H](CO)[C@@H](O)[C@H](O)[C@H]2O)cc1 | inactive | – |
| CC1CCC23COC(=O)C2=CC(O)CC3C1(C)CCc1ccoc1 (stereo not given) | inactive | – |
| COc1ccc(C(=O)CC(=O)O)c2c1C=CC(C)(C)O2 | inactive | – |
| C=C[C@H]1[C@H](O[C@@H]2O[C@H](CO)[C@@H](O)[C@H](OC(=O)/C=C/c3ccc(O)c(OC)c3)[C@H]2O)OC=C2C(=O)OCC[C@]21O | inactive | – |
| COc1cc(/C=C/C(=O)O[C@@H]2C[C@](O)(C(=O)O)C[C@@H](O)[C@H]2O)ccc1O | inactive | – |
